Test results reported in PubChem BioAssay (Tox21).
Results filed as inconclusive are left out. Calls of active or inactive are those of the source. Unless noted, calls follow the shape of the dose curve; as a rule, active = well fitted curve in the direction sought with a large enough effect in the repeat runs; inconclusive = weak or mixed curves; inactive = no such curve, though single readings can be large; an effect the other way counts as inactive or inconclusive.

Experiments:
[1] = qHTS assay to identify small molecule HDAC inhibitors (AID 1259364);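 also: wild-type HCT-116 cells with endogenous class I/II HDAC activity; top concentration of the series differs between compounds; nearly all actives have a fitted effect of over 45% in size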
How it was run: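 Screening used wild-type human colon HCT-116 cells incubated overnight, dosed with compounds for 2 hours, and assayed with a homogeneous luminogenic HDAC I/II reagent for 30 minutes at room temperature.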

[2] = qHTS assay to identify small molecule HDAC inhibitors - cell viability counter screen (AID 1259365); also: series mostly up to about 92 µM; nearly all actives have a fitted effect of over 50% in size
How it was run: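 HCT-116 wild-type, overnight attachment; 2hr drug exposure, 37C; CellTiter-Glo luminescent ATP readout after 30min RT.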

[3] = qHTS assay to identify small molecule agonists of the sonic hedgehog signaling (Shh) pathway - cell viability counter screen (AID 1259366); also: nearly all actives have a fitted effect of over 50% in size; also: potency is read from the fitted curve at half-maximal effect
How it was run: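 Compounds in DMSO were pin-transferred onto 3T3 Gli1-Luc cells that had settled 4hr; plates then stood 24hr at 37C and 5% CO2. One hour before the end, CellTiter-Fluor was added and fluorescence recorded.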

[4] = qHTS assay to identify small molecule antagonists of the sonic hedgehog signaling (Shh) pathway - cell viability counter screen (AID 1259367); also: nearly all actives have a fitted effect of over 55% in size; also: potency is read from the fitted curve at half-maximal effect
How it was run: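 Viability was read by CellTiter-Fluor fluorescence in the same wells, reagent added 23 hr into compound treatment and incubated 1 hr at 37C. The 3T3 Gli1-Luc reporter cells (2,000/well) received conditioned medium after compound and ran 24 hr.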

[5] = qHTS assay to identify small molecule agonists of the sonic hedgehog signaling (Shh) pathway (AID 1259368; calls by dose curve;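 also: NIH/3T3-derived 3T3Gli1-Luc cells carrying a stable Gli1-driven firefly luciferase reporter; series mostly up to about 92 µM; nearly all actives have a fitted effect of over 15% in size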)
How it was run: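 Hedgehog pathway agonism scored by increased firefly luciferase luminescence in 3T3Gli1-Luc cells treated 24 hr at 37 C; detection used a 30 min room-temperature reagent incubation.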

[6] = qHTS assay to identify small molecule antagonists of the sonic hedgehog signaling (Shh) pathway (AID 1259369; calls by dose curve; also: nearly all actives have a fitted effect of over 45% in size; also: potency is read from the fitted curve at half-maximal effect)
How it was run: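 NIH/3T3 stable Gli1-Luc clone, 2,000 cells/well, 4hr settle; cpd + conditioned medium 24hr; Luc reagent 30min RT; luminescence.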

[7] = target: Estrogen receptor beta (Homo sapiens) (UniProt Q92731); test: qHTS assay to identify small molecule agonists of the estrogen receptor beta (ER-beta) signaling pathway (AID 1259377; active = well fitted activation curve with a large enough effect in the signal ratio in the repeat runs, not every such curve was filed as active; the % refers to the signal ratio)
How it was run: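 qHTS in ER-beta-UAS-bla HEK293T cells: 6 hr settling, then 16 hr compound at 37C, then LiveBLAzer substrate 2 h at RT before fluorescence reading.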

[8] = target: Estrogen receptor beta (Homo sapiens) (UniProt Q92731); test: qHTS assay to identify small molecule antagonists of the estrogen receptor beta (ER-beta) signaling pathway (AID 1259378; active = well fitted inhibition curve with a large enough effect in the signal ratio in the repeat runs, not every such curve was filed as active; the % refers to the signal ratio; also: potency is read from the fitted curve at half-maximal effect)
How it was run: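 Antagonist mode: compounds added to beta-lactamase reporter HEK293T ER-beta-UAS cells stimulated with E2 (1nM final), 16 hr at 37C. LiveBLAzer B/G FRET substrate, 2 hours room temperature, fluorescence read-out.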

[9] = qHTS assay to identify small molecule agonists of the androgen receptor (AR) signaling pathway in the presence of an antagonist - cell viability counter screen (AID 1259379); also: nearly all actives have a fitted effect of over 25% in size; also: potency is read from the fitted curve at half-maximal effect
How it was run: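 MDA-kb2 viability measured by CellTiter-Fluor fluorescence in the same wells as the luciferase signal; nilutamide 3.0uM final; 15-point compound titration; 16 hr at 37C.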

[10] = qHTS assay to identify small molecule agonists of the estrogen receptor beta (ER-beta) signaling pathway - cell viability counter screen (AID 1259380); also: nearly all actives have a fitted effect of over 30% in size; also: potency is read from the fitted curve at half-maximal effect
How it was run: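 Measured: luminescence from CellTiter-Glo after 30 min at room temperature, added to wells already read for the LiveBLAzer FRET reporter (2 hr substrate); ER-beta-UAS-bla HEK293T cells had 16 hr compound treatment at 37C, 5% CO2.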

[11] = target: Androgen receptor (Homo sapiens) (UniProt P10275); test: qHTS assay to identify small molecule agonists of the androgen receptor (AR) signaling pathway in the presence of an antagonist (AID 1259381; calls by dose curve; also: nearly all actives have a fitted effect of over 15% in size)
How it was run: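 Luminescent ONE-Glo read, 30min at room temperature, follows 16hr compound exposure (15 concentrations) of MDA-kb2 cells at 37C, 0% CO2, with nilutamide added at 3.0uM final.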

[12] = qHTS assay to identify small molecule agonists or antagonists of the thyroid stimulating hormone receptor (TSHR) signaling pathway - wild type cell line counter screen (AID 1259384; calls by dose curve)
How it was run: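 Counter screen in untransfected Hek293: compounds (15-point titration, triplicate) plus phosphodiesterase inhibitor Ro20-1724 added after 18 h plating; 30 min RT. Intracellular cAMP via competitive d2/cryptate immunoassay, 1 h incubation.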

[13] = target: Thyrotropin receptor (Homo sapiens) (UniProt P16473); test: qHTS assay to identify small molecule antagonists of the thyroid stimulating hormone receptor (TSHR) signaling pathway (AID 1259385; calls by dose curve; also: nearly all actives have a fitted effect of over 20% in size)
How it was run: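 Antagonist mode: compound-treated TSHR-expressing HEK293 cells were stimulated with 1.5 ng/mL TSH (final) in presence of Ro20-1724 for 30 min at RT. HTRF cAMP detection after 1 h; each compound tested at 15 concentrations, triplicate.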

[14] = qHTS assay to identify small molecule agonists of the estrogen receptor alpha (ER-alpha) signaling pathway in the presence of an antagonist - cell viability counter screen (AID 1259386);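 also: cells exposed to compounds for 22 h at 37 °C before the viability read; nearly all actives have a fitted effect of over 30% in size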; also: potency is read from the fitted curve at half-maximal effect
How it was run: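 The test measures whether compounds kill ER-alpha reporter cells (VM7Luc4E2) under antagonist co-treatment (ICI-182,780, 10.0nM). Fluorescence from CellTiter-Fluor is read after a 22hr exposure.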

[15] = target: Progesterone receptor (Homo sapiens) (UniProt P06401); test: qHTS assay to identify small molecule antagonists of the progesterone receptor (PR) signaling pathway (AID 1346795; active = well fitted inhibition curve with a large enough effect in the signal ratio in the repeat runs, not every such curve was filed as active; the % refers to the signal ratio; also: potency is read from the fitted curve at half-maximal effect)
How it was run: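 Fluorescence intensity measured 2 hr after adding beta-lactamase FRET substrate to PR-UAS-bla HEK293T cells that had been co-treated 16 hr with compound and 1 nM R5020 (final concentration) in 2% charcoal-stripped FBS.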

[16] = qHTS assay to identify small molecule antagonists of the estrogen receptor beta (ER-beta) signaling pathway - cell viability counter screen (AID 1259382); also: nearly all actives have a fitted effect of over 55% in size; also: potency is read from the fitted curve at half-maximal effect
How it was run: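 Readout: luminescence, CellTiter-Glo, same wells as bla assay. System: ER-beta-UAS-bla GripTite HEK293T, 2% charcoal-stripped FBS. Exposure: compounds plus 1nM 17-beta-estradiol, 16 hr, 37C.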

[17] = target: Estrogen receptor (Homo sapiens) (UniProt P03372); test: qHTS assay to identify small molecule agonists of the estrogen receptor alpha (ER-alpha) signaling pathway in the presence of an antagonist (AID 1259383; calls by dose curve; also: top concentration of the series differs between compounds; nearly all actives have a fitted effect of over 15% in size)
How it was run: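 Quantitative HTS confirmation: compounds titrated at 15 concentrations onto estrogen-deprived VM7Luc4E2 cells carrying a four-ERE luciferase construct, with ICI-182,780 present at 10.0nM final. Signal is luminescence after 22hr exposure.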

[18] = target: Progesterone receptor (Homo sapiens) (UniProt P06401); test: qHTS assay to identify small molecule agonists of the progesterone receptor (PR) signaling pathway (AID 1346784; calls by dose curve; also: nearly all actives have a fitted effect of over 30% in size)
How it was run: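 Fluorescence from LiveBLAzer B/G FRET substrate cleavage (2 hr, RT) reported PR activation in PR-UAS-bla HEK 293T cells treated 16 hr at 37C/5% CO2 with compounds; medium contained 2% charcoal-stripped FBS.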

[19] = qHTS assay to identify small molecule phospholipidosis (PLD) inducers (AID 1259344; active = well fitted curve in the direction sought with a large enough effect; an effect the other way counts as inactive or inconclusive)
How it was run: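 Phospholipid accumulation was scored by imaging: fixed, Hoechst-counterstained HepG2 cells stained with LipidTOX Red after 24 h compound exposure at 37 C. Read-outs were pit count and pit intensity per well or per cell, with amiodarone and DMSO controls.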

Measured: Potency

Progesterone receptor (Homo sapiens), sequence (P06401 whole entry, looked up): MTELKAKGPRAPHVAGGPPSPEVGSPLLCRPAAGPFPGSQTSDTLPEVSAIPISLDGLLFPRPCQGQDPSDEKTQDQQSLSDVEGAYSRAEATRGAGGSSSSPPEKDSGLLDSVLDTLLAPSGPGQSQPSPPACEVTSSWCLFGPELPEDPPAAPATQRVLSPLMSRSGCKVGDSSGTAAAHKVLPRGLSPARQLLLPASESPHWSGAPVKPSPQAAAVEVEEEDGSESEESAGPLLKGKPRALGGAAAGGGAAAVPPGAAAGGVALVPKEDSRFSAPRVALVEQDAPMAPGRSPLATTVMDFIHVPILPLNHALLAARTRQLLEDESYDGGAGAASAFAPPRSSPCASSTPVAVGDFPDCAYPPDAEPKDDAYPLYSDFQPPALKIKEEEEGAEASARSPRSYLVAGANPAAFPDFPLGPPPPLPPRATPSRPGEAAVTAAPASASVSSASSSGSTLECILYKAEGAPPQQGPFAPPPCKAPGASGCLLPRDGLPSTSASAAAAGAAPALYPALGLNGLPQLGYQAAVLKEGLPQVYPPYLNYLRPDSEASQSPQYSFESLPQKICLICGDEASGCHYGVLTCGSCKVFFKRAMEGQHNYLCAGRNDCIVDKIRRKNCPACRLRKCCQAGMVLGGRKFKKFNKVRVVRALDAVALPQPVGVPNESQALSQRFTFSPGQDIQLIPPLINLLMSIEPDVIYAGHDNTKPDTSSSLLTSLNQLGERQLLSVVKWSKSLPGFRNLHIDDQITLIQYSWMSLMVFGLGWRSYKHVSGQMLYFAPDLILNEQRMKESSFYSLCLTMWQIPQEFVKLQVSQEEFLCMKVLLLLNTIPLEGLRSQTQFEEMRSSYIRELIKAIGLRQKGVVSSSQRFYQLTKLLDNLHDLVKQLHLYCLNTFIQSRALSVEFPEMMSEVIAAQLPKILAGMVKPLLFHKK
Androgen receptor (Homo sapiens), sequence (P10275 whole entry, looked up): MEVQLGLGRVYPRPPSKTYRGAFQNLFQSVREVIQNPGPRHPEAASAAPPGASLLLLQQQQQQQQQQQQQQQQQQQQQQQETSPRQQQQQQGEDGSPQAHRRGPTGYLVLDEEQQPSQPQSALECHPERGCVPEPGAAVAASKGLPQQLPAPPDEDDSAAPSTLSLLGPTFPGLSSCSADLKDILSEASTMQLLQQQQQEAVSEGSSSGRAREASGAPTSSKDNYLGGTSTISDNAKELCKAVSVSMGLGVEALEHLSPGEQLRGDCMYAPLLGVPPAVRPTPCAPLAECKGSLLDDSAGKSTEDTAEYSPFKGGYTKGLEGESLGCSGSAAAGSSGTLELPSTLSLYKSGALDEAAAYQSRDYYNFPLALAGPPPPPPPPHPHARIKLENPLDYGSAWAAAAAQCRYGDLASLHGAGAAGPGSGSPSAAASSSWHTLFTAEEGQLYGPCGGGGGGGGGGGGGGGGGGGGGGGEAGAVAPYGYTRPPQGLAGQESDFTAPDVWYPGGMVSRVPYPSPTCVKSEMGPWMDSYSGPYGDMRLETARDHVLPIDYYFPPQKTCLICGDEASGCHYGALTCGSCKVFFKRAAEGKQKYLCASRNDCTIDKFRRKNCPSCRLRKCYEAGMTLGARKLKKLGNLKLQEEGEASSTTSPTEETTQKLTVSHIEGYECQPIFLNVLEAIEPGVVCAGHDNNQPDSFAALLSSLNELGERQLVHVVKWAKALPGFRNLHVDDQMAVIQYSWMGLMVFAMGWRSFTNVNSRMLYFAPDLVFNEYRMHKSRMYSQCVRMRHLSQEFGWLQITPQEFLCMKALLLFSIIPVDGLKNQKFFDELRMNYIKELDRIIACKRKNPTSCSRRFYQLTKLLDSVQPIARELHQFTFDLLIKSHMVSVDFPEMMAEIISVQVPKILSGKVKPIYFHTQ
Estrogen receptor beta (Homo sapiens), sequence (Q92731 whole entry, looked up): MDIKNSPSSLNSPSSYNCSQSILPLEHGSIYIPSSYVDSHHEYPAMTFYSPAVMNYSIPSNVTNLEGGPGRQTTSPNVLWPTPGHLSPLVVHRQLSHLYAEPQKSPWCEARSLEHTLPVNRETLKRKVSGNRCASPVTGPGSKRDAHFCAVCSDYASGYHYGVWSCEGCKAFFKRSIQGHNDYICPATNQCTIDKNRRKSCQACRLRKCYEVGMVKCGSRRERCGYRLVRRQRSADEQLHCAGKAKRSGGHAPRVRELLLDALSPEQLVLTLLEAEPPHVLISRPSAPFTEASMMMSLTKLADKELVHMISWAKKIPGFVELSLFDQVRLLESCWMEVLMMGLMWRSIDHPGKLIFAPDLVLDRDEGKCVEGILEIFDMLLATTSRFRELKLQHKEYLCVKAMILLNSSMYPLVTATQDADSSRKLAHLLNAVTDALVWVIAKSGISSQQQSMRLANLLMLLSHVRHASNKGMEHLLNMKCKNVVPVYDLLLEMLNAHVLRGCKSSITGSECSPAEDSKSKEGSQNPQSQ
Estrogen receptor (Homo sapiens), sequence (P03372 whole entry, looked up): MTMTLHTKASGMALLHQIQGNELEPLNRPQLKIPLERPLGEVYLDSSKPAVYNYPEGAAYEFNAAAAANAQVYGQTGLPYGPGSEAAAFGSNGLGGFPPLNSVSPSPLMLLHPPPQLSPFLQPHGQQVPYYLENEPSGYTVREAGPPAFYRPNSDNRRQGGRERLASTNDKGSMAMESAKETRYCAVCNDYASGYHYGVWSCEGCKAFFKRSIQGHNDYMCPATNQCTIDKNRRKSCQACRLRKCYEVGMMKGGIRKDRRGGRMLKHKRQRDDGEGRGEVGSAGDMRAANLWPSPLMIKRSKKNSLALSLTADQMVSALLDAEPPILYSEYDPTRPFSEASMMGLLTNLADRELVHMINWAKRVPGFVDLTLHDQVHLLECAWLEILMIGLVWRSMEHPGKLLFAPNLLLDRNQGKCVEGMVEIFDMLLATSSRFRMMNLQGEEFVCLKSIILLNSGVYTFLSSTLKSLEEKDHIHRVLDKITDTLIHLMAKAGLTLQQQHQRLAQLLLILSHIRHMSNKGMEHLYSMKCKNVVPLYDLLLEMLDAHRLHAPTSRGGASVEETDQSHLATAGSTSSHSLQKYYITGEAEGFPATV
Thyrotropin receptor (Homo sapiens), sequence (P16473 whole entry, looked up): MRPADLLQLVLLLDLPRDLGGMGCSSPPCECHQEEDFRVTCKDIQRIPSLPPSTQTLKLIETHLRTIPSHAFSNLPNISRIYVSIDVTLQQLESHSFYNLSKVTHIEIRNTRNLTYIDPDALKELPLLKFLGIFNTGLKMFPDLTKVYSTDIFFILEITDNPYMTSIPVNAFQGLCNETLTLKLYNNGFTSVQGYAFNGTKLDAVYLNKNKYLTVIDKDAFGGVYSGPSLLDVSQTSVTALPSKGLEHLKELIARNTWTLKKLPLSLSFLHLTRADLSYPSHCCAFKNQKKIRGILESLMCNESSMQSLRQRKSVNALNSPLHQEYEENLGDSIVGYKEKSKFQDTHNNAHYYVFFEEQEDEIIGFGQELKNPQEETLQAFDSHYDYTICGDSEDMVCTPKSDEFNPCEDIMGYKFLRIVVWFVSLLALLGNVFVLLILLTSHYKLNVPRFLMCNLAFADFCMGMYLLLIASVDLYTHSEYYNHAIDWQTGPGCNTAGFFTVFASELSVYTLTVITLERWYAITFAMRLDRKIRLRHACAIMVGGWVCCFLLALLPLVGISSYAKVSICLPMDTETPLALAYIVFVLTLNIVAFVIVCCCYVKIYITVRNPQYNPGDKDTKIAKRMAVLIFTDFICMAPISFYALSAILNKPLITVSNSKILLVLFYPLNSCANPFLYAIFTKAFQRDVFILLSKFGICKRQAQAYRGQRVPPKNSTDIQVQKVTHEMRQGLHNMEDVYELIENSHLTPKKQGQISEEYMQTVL

Cc1ccc(-n2[nH]c(C)c(N=Nc3cccc(-c4cccc(C(=O)O)c4)c3O)c2=O)cc1C
active: [8] 8.41 µM | [9] 29.8 µM | [10] 26.6 µM | [14] 29.8 µM | [15] 18.8 µM
not listed: [16] | [17] | [18] | [19]
inactive: all other assays above

C=CC(=O)OCCN(CC)CC
not listed: [11] | [14] | [19]
inactive: all other assays above

CN(C)CCOC(c1ccccc1)c1ccccc1 (tested in a mixture with another compound)
active: [4] 61.6 µM | [6] 24.5 µM | [10] 69.1 µM
not listed: [8] | [14] | [15] | [16] | [18] | [19]
inactive: all other assays above

CC(C)OC(=O)c1cc(C(=O)OC(C)C)cc([N+](=O)[O-])c1
not listed: [1] | [3] | [6] | [7] | [10] | [11] | [15] | [17]
inactive: all other assays above

CSc1c(Cl)c(Cl)c(Cl)c(Cl)c1Cl
not listed: [10] | [11] | [13] | [17] | [19]
inactive: all other assays above

C=CC(C)C#N (centres undefined)
inactive: [1] | [2] | [3] | [4] | [5] | [6] | [9] | [10] | [16]

O=C[C@H](O)[C@H](O)[C@H](O)CO
not listed: [8] | [13] | [16] | [17] | [18] | [19]
inactive: all other assays above

Cc1cnccn1
not listed: [12] | [13] | [19]
inactive: all other assays above

CC(C)(C)C1=CC(=O)C=C(C(C)(C)C)C1=O
not listed: [11] | [13] | [19]
inactive: all other assays above

CCCCCCCCCCCCCC[n+]1ccccc1
active: [3] 61.1 µM | [4] 61.1 µM | [6] 0.0049 µM | [9] 3.06 µM | [10] 30.6 µM | [16] 61.1 µM | [14] 54.5 µM
inactive: [1] | [2] | [5] | [17] | [12] | [13]

O=Cc1ccc(F)cc1
not listed: [7] | [8] | [19]
inactive: all other assays above

COCC(=O)O[C@]1(CCN(C)CCCc2nc3ccccc3[nH]2)CCc2cc(F)ccc2[C@@H]1C(C)C
active: [3] 13.3 µM | [4] 26.6 µM | [6] 13.3 µM | [8] 11.9 µM | [9] 23.7 µM | [10] 21.1 µM | [16] 18.8 µM | [15] 26.6 µM
inactive: [1] | [2] | [5] | [7] | [11] | [17] | [12] | [14]

CC1(C)C(=O)N(Br)C(=O)N1Br
not listed: [7] | [16] | [17] | [19]
inactive: all other assays above

CCCC(O)C(O)CO (centres undefined)
not listed: [7] | [10] | [16] | [17] | [19]
inactive: all other assays above

C=CC(=O)OCC(O)COc1ccccc1 (centres undefined)
active: [3] 27.3 µM
inactive: [4] | [5] | [6] | [7] | [8] | [16] | [17] | [14] | [18]

CCCCCCCCCCOCC(O)CN (centres undefined)
active: [6] 11.9 µM | [10] 26.6 µM | [16] 26.6 µM
inactive: [1] | [2] | [4] | [5] | [11] | [17] | [12] | [13] | [14]
